Laboratory results published in PubChem BioAssay (NCATS).
Records with an inconclusive call do not appear. The source made the active and inactive calls. Unless noted, calls follow the shape of the dose curve; as a rule, active = well fitted curve in the direction sought with a large enough effect; inconclusive = small, poorly fitted or top-dose-only effect, or another doubt; inactive = no such curve, though single readings can be large; an effect the other way counts as inactive or inconclusive.

Assays:
[1] = qHTS profiling of the MIPE4 collection as inhibitors of Plasmodium falciparum (3D7) proliferation (AID 743344; call rule not given here;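 also: scaled between DMSO vehicle wells and 0.29 µM artemisinin as full inhibition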); conditions: P. falciparum 3D7 in erythrocytes, SYBR Green DNA fluorescence, 72 h; at 28.5 µM unless noted
Summary of the method: (§1)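 Erythrocytes infected with P. falciparum (0.3% parasitemia, 2.5% hematocrit) incubated with compounds 72 h at 37 C, 5% CO2. Lysis with saponin/Triton buffer containing SYBR Green I, overnight at room temperature in the dark; DNA fluorescence (485/535 nm) normalised to 0.29 uM artemisinin and DMSO.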

[2] = qHTS profiling of the MIPE4 collection as inhibitors of Plasmodium falciparum (DD2) proliferation (AID 743345; call rule not given here); conditions: P. falciparum Dd2 in erythrocytes, SYBR Green DNA, 72 h; at 28.5 µM unless noted
Summary of the method: as §1

[3] = qHTS profiling of the MIPE4 collection as inhibitors of Plasmodium falciparum (DD2) proliferation (Rep 2) (AID 743346; call rule not given here); conditions: P. falciparum Dd2 in erythrocytes, SYBR Green DNA, 72 h; at 28.5 µM unless noted
Summary of the method: as §1

[4] = qHTS profiling of the MIPE4 collection as inhibitors of Plasmodium falciparum (HB3) proliferation (AID 743347; call rule not given here;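 also: plate controls were DMSO vehicle wells for no effect and artemisinin wells for full effect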); conditions: P. falciparum HB3 in erythrocytes, SYBR Green DNA, 72 h; at 28.5 µM unless noted
Summary of the method: as §1

[5] = High-throughput drug toxicity screening in the BPDCN cell line Gen2.2 (AID 1224824; call rule not given here;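 also: cells exposed to compounds for 48 h before reading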); conditions: Gen2.2 BPDCN cells; at 45.8 µM (top of the series) unless noted
Summary of the method: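 Readout is ATP luminescence from Gen2.2 cells after two days of drug exposure in serum-containing medium at 37 °C. Values express percent activity, with vehicle defining full signal and 9.2 uM bortezomib defining zero.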

[6] = High-throughput drug toxicity screening in the BPDCN cell line Cal-1 (AID 1224825; call rule not given here); conditions: Cal-1 BPDCN cell viability, qHTS; at 45.8 µM (top of the series) unless noted
Summary of the method: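 Cal-1 cells, 500 per well in phenol-red-free RPMI with 10% FBS, exposed to compounds for 48 hours at 37C, 5% CO2. Viability read by CellTiter-Glo luminescence; percent activity normalized to DMSO (100%) and 9.2 uM bortezomib final (0%).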

[7] = qHTS assay for measurement of the activity of small molecule inhibitors on Zika virus induced Caspase-3 activity in human iPSC derived neural progenitor cells (hNPCs) (AID 1224857); also: nearly all actives have a fitted effect of over 65% in size; also: potency is read from the fitted curve at half-maximal effect
Summary of the method: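 Values are percent inhibition of virus-induced caspase-3/7 signal, scaled between uninfected cells and ZIKV-infected cells. Infection used 2 FFU/cell for 6 h after 1 h compound exposure.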

[8] = qHTS assay for measurement of the activity of small molecule inhibitors on Zika virus induced Caspase-3 activity in human astrocytoma cells (AID 1224859);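 also: plate controls were ZIKV-infected untreated cells for no effect and uninfected cells for full effect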
Summary of the method: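 Compound added 1 h pre-infection; ZIKV 2 FFU/cell on SNB-19 cells, 6 h, 37 C/5% CO2. Caspase-Glo 3/7 luminescence; values as % inhibition of ZIKV-induced caspase activity.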

[9] = qHTS Screen of the MIPE 4.0 Collection Against Ewings Sarcoma (RDES) (AID 1259252); also: nearly all actives have a fitted effect of over 35% in size; also: potency is read from the fitted curve at half-maximal effect
Summary of the method: (§2)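 Log-phase cells in RPMI with 5% FBS attached for 4 h, then received compounds as a titration for 48 h at 37C, 5% CO2. Viability was read by CellTiter-Glo luminescence and normalized to DMSO and no-cell wells.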

[10] = qHTS Screen of the MIPE 4.0 Collection Against Ewings Sarcoma (TC71) (AID 1259253); also: nearly all actives have a fitted effect of over 40% in size; also: potency is read from the fitted curve at half-maximal effect
Summary of the method: as §2

[11] = qHTS Screen of the MIPE 4.0 Collection Against Ewings Sarcoma (TC32) (AID 1259256); also: nearly all actives have a fitted effect of over 45% in size; also: potency is read from the fitted curve at half-maximal effect
Summary of the method: as §2

[12] = qHTS profiling for inhibitors of Plasmodium falciparum (HB3) proliferation (AID 743324); conditions: Plasmodium falciparum HB3 blood-stage proliferation; at 28.7 µM (top of the series) unless noted;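 also: 100% = DMSO vehicle wells and 0% = artemisinin-treated control wells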
Summary of the method: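 P. falciparum HB3 grown in erythrocytes (0.3% parasitemia, 2.5% hematocrit final) with compound for 72 h at 37 C, 5% CO2. Parasite DNA detected by SYBR Green after saponin/triton lysis overnight; normalized to 0.29 uM artemisinin and DMSO.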

[13] = Identifying Small Molecule Inhibitors of Pancreatic Cancer Stem Cells (A2780, Spheroid) (AID 1259357); conditions: Potency: A2780 spheroid viability;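 also: spheroids pre-formed over 14 days in stem cell medium on hydrogel; compound exposure lasted 48 h before the ATP luminescence read; 100% = DMSO treated cells and 0% = wells without cells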
Summary of the method: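 Spheroids grown 14 days in stem cell media on nonadherent hydrogel before screening; cells attached 4 h, then compound exposure 48 h at 37C, 5% CO2. CellTiter-Glo luminescence normalized to DMSO (no inhibition) and no-cell wells (full inhibition).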

[14] = qHTS Screen of the MIPE 4.0 Collection Against Ewings Sarcoma (EW8) (AID 1259255); also: nearly all actives have a fitted effect of over 35% in size; also: potency is read from the fitted curve at half-maximal effect;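 as to viability: 100% = DMSO-treated cells and 0% = medium-only wells without cells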
Summary of the method: as §2

[15] = qHTS assay to identify small molecule inhibitors of chordoma cells - UCH-1 (AID 1259355); also: % is scaled to controls: 0 for no effect and ±100 for the full control effect; nearly all actives have a fitted effect of over 55% in size
Summary of the method: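 Cells (800/well) were seeded and left overnight at 37 C, 5% CO2, then treated with drugs at 15 concentrations plus a combination mix of auranofin, camptothecin, doxorubicin, rubitecan and topotecan. Viability after 48hr was read by CellTiter-Glo luminescence.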

[16] = qHTS assay to identify small molecule inhibitors of chordoma cells - UCH-2 (AID 1259356); also: % is scaled to controls: 0 for no effect and ±100 for the full control effect

Row | SMILES | parasite growth, % of DMSO control [1] | parasite growth remaining, % of DMSO control (lower = more inhibition) [2] | parasite growth, % of control (lower = inhibition) [3] | growth, % of control [4] | cell viability, % of control (lower = more cytotoxic) [5] | viability (% of control) [6] | Potency [7] | Potency [8] | Potency [9] | Potency [10] | Potency [11] | remaining proliferation (% of control), lower = more inhibition [12] | Potency [13] | Potency [14] | outcome [15] | outcome [16]
1 | O=C(NCCCCN1CCOCC1)c1cc2ccccc2o1 | 89% | 99.3% | 41.5% | 87.4% | 213% | 109% | inactive | inactive | inactive | inactive | inactive |  |  |  |  | 
2 | CC(=O)N1CCN(c2ccc(OCc3nn(C)c(C)c3-c3cccc4c(CCCOc5cc(C)c(Cl)c(C)c5)c(C(=O)O)n(Cc5cccnc5)c34)cc2)CC1 | 5.72% | 15.1% | 13.7% | 6.27% | 7.74% | 2.47% | inactive | inactive | 20.9 µM (active) | 20.9 µM (active) | 20.9 µM (active) |  |  |  |  | 
3 | COc1ccc(CCC(=O)Nc2nc3ccc(Cl)cc3s2)cc1OC | 22.3% |  |  |  | 135% | 98.2% | inactive | inactive | 20.9 µM (active) | 18.7 µM (active) | 13.2 µM (active) |  |  |  |  | 
4 | Cc1cc2c(cc1C1(c3ccc(C(=O)O)cn3)CC1)C(C)(C)CCC2(C)C |  | 95.5% | 77.6% |  | 529% | 121% | inactive | inactive | inactive | inactive | inactive | 94.8% | inactive |  |  | 
5 | Cc1c(-c2cccc3c(CCCOc4cccc5ccccc45)c(C(=O)O)n(Cc4cccnc4)c23)c(COc2ccc(N3CCN([S+](=O)([O-])N(C)C)CC3)cc2)nn1C | 5.78% | 7.43% | 15.4% |  | 121% | 86.1% | inactive | inactive | 16.6 µM (active) | 20.9 µM (active) | 18.7 µM (active) |  |  |  |  | 
6 | Cn1c(=O)c(-c2c(Cl)cccc2Cl)cc2cnc(Nc3cccc(C(=O)O)c3)nc21 | 12.8% | 13.6% | 19.9% |  | 462% | 77.7% | inactive | inactive | 0.0662 µM (active) | inactive | inactive |  |  |  |  | 
7 | NC(=O)c1noc([C@H](CCCC2CCCCC2)CC(=O)NO)n1 |  | 125% | 30.9% | 48.3% | 20% | 7.18% | inactive | inactive | 8.33 µM (active) | 26.4 µM (active) |  |  |  | 18.7 µM (active) |  | 
8 | NC(=O)c1ncn([C@@H]2O[C@H](CO)[C@@H](O)[C@@H]2O)n1 |  |  |  |  | 109% | 73.5% | inactive | inactive | inactive | inactive | inactive |  |  |  |  | 
9 | CCCCC[C@H](O)C=C[C@H]1[C@H](O)CC(=O)[C@H]1CC=CCCCC(=O)O | 86% | 11.2% | 56.3% |  | 31.5% | 23.7% | inactive | inactive | inactive | 18.7 µM (active) | 20.9 µM (active) |  |  |  |  | 
10 | CN(C)CCOc1ccc(-c2nc(-c3ccc4c(c3)CCC4=NO)c(-c3ccncc3)[nH]2)cc1 | 4.92% | 6.01% | 6.72% | 2.95% | 7.29% | 36.1% | inactive | inactive | 33.2 µM (active) | 26.4 µM (active) | 23.5 µM (active) |  |  |  |  | 
11 | NS(=O)(=O)c1cc(Cl)c(Cl)c(S(N)(=O)=O)c1 | 101% | 58.8% | 88.2% | 98.5% | 166% | 125% | inactive | inactive | inactive | inactive |  |  |  |  | inactive | inactive
12 | CC=C1C2C=C(C)CC1(N)c1ccc(=O)[nH]c1C2 (stereo not given) | 100% | 19.1% |  |  | 164% | 128% | inactive | inactive | inactive | 23.5 µM (active) |  |  |  |  |  | 
13 | CCCCCCCCCCCCCCCC(=O)O[C@H]1[C@@H](O)[C@@H](O)[C@@H]([C@H](NC(=O)[C@@H]2C[C@@H](CCC)CN2C)[C@H](C)Cl)O[C@@H]1SC | 31.4% | 11% | 20.4% |  | 218% | 94.5% | inactive | inactive | inactive | 13.2 µM (active) |  |  |  |  |  | 
14 | O=S(=O)(NCCNCC=Cc1ccc(Br)cc1)c1cccc2cnccc12 | 35.6% | 19.2% | 35.5% | 33.3% | 247% | 57.7% | inactive | inactive | 2.64 µM (active) | 2.64 µM (active) |  |  |  |  |  | 
15 | Cc1cc(CS(=O)(=O)c2ccccc2)cc(OCc2ccc(CN3CCC[C@H]3CO)cc2)c1 | 33.1% | 30.3% | 18.8% | 66.2% | 318% | 76.3% | inactive | inactive | 20.9 µM (active) | 20.9 µM (active) |  |  |  |  |  | 
16 | Cc1nc(NC(=O)N2CCC[C@@H]2C(N)=O)sc1-c1csc(C(C)(C)C)n1 | 16.4% | 80.7% | 28.5% | 14.5% | 14.1% | 55.1% | inactive | inactive | 5.26 µM (active) | 6.62 µM (active) |  |  |  |  |  | 
17 | CN1CC(=O)N2C(Cc3c([nH]c4ccccc34)[C@H]2c2ccc3c(c2)OCO3)C1=O (stereo not given in full) | 14% | 17.5% |  | 11.5% | 110% | 85.7% | 3.72 µM (active) | inactive | inactive |  | inactive |  |  | inactive | inactive | inactive
